61 compounds from PubChem BioAssay AID2314 (National Center for Advancing Translational Sciences (NCATS), 2010) can be followed below.

The campaign covered roughly 300,000 compounds. About 37,000 (12%) were called active. What follows is part of a selection rich in actives, with near analogues and random picks from the rest. Unmarked numbers belong to inactive results. No stated cut-off is given here; in the data, active means max response mostly above about 13% (no sharp cut-off); inactive means mostly below about 14%.

The experiment is described as follows: Cycloheximide Counterscreen for Small Molecule Inhibitors of Shiga Toxin. Further: read at 38.3 µM for the half of the compounds with a filed dose; 0% is about no effect. The settings on record: cell reporter, cycloheximide protein synthesis inhibition counterscreen; active compounds read high. (The purpose of a counterscreen is to sort out artefacts and off-target activity.)
Turning to `O=C(O)c1cccc(S(=O)(=O)Nc2ccc(O)cc2Sc2nc3ccccc3s2)c1`, the max response was 4.69%. For `CN(C)c1nc(=Nc2cccc(Cl)c2)ss1` the value was 24.1% (active). For `COc1ccc(C(CNC(=O)c2cc3c(s2)CCCC3)N2CCOCC2)cc1` (stereo unspecified) the value was 5.2%. For `O=C(O)CCCCc1nc2ccccc2s1` the value was 3.94%; for `CC1=NN(c2ccccc2)C(=O)C1C(=O)c1ccc([N+](=O)[O-])cc1` (stereo unspecified), 20.6%; for `CCOC(=O)c1cnc(-c2ccccc2)nc1Oc1ccc(C)cc1`, -0.445%. With `CC(C)C(NC(=O)c1ccc(Cl)cc1)C(=O)O` (stereo unspecified), the max response was -2.96%. In the case of `O=S(=O)(NCCc1ccc(Cl)cc1)c1cccs1`, the max response is 7.85%. For `CCn1c(/C=C/c2ccc([N+](=O)[O-])o2)nc2ccccc2c1=O` the value was -4.66%. For `Cc1ccc(-c2cccc([C@H]3[C@@H]4C=CC[C@@H](C)[C@@H]4C(=O)N3Cc3ccccc3)c2)cc1` the value was 2.34%; for `O=C(CCc1ccccc1)Nc1ncc([N+](=O)[O-])s1`, 60.9% (active); for `O=S(=O)(c1ccc(Br)cc1)N1CCC(c2nc3ccccc3[nH]2)CC1`, -3.07%.

As for `Cc1cccc(C(=O)NC(=S)N(C)C2CCCCC2)c1`, the max response was 61% (active). For `CCOc1ncccc1C(=O)NCCc1ccc(OC)cc1` the value was -4.4%. For `CC(C)(CNC(=O)Cc1ccc(Cl)cc1Cl)N1CCOCC1` the value was -3.1%. For the compound `c1ccc2c(c1)CSc1sccc1C2=C1CCNCC1`, the max response is -3.55%.

For the compound `O=C(N/N=C/c1c(Cl)[nH]c2ccccc12)c1sc2ccccc2c1Cl`, the max response was 12.8% (active). Consider `O=C(Nc1ccn(Cc2ccccc2)n1)c1cccc(F)c1`, for which the max response is 39% (active).

As to `CCOC(=O)c1ccc(NC(=O)c2nc[nH]c2C(=O)NCc2ccccc2)cc1`, the max response is -1.19%. Turning to `CCC(C)C(=O)Nc1ccccc1N1CCN(c2ccc(F)cc2)CC1` (stereo unspecified), the max response was 5.61%. For `O=C(CN1CCN(c2ccc(Cl)cc2)CC1)c1ccccc1` the value was 5.7%; for `CN(C)C(=O)c1ccc2c(c1)C1C3CCC(C3)C1C(c1ccccc1)N2` (stereo unspecified), -4.56%.

For `C=CCc1ccccc1OCC(=O)N/N=C/c1ccccc1OCC`, the max response is 9.76%. For `CN1C(=O)/C(=C\c2cc(Br)cs2)c2ccccc21` the value was 46.4% (active); for `Cc1ccc(NC(=O)C(=O)NCC2CCN(C(=O)c3cccc([N+](=O)[O-])c3)CC2)cc1`, 3.94%; for `Cc1ccnc(NC(=O)c2ccc(NC(=O)c3ccco3)cc2)c1`, 36.1% (active). For `Cc1c(C(=O)Nc2ccccc2)sc2nc3n(c(=O)c12)CCCCC3` the value was 36.1% (active).

With `C=CCOC(=O)C1=C(C)NC(C)=C(C(=O)OCC=C)C1c1cccs1`, the max response was 63.9% (active). For `COc1ccc(NC(=O)C(Br)C(C)C)cc1` (stereo unspecified) the value was 10.3%; for `C(=N/Nc1cc(N2CCOCC2)nc(N2CCOCC2)n1)/c1ccccc1`, -4.51%. For `Cc1cc(C)nc(NC(=O)Nc2ccccc2C(F)(F)F)n1` the value was 25.8% (active). For `Cc1ccc(NC(=O)C2CCCN2C(=O)OCc2ccccc2)cc1C` (stereo unspecified) the value was 7.92%; for `CCC(=O)c1c[nH]c(C(=O)NCC2CCCO2)c1` (stereo unspecified), -0.953%; for `Cc1cc(O)c(C2(O)C(=O)Nc3ccccc32)cc1C` (stereo unspecified), -3.78%. Take `O=C1/C(=C/c2ccc3c(c2)OCO3)CCC/C1=C\c1ccc2c(c1)OCO2`: the max response was 0.534%. For `Cc1cccc(NC(=O)c2cccnc2Cl)n1` the value was 24.1% (active); for `COc1ccc(S(=O)(=O)Nc2ccc(O)c(Sc3nc4ccccc4s3)c2)cc1`, 1.12%; for `Cn1c(=NC(=O)CSCC(=O)N2CCOCC2)sc2ccccc21`, 11%. For `COc1ccccc1C(=O)Nc1ccc(OCc2nnc3c4ccccc4c(C)nn23)cc1` the value was 1.98%. For `CCc1nc(SCC(=O)Nc2ccccc2OC)n[nH]1` the value was -2%; for `N=C(N)SCc1cccc2ccccc12`, -4.81%.

As for `O=C(c1ccc(F)cc1)N1CCCC(c2nc(-c3cccs3)no2)C1` (stereo unspecified), the max response was 20.3%. As for `CCN(CC)c1ccc(C(=O)NNC(=O)CCc2nc3ccccc3c(=O)[nH]2)cc1`, the max response was 8.34%.

Regarding `COC(=O)c1sc(N2CCN(Cc3ccccc3)CC2)nc1N`, the max response was -1.52%. For `Cc1ccccc1CC1(CO)CCCN(Cc2ccc3c(c2)OCCO3)C1` (stereo unspecified) the value was -2.18%; for `Cc1cc(C(=O)COC(=O)c2cccs2)c(C)n1-c1c(C)n(C)n(-c2ccccc2)c1=O`, 16.4%; for `FC(F)(F)c1ccnc(Oc2ccc(C3=NCCS3)cc2)c1`, 42.3% (active). For `CCc1ccc(CNC(=O)C2CC(=O)N(CCc3ccc(C)cc3)C2)cc1` (stereo unspecified) the value was 0.654%; for `O=C(O)c1[nH]c2ccccc2c1C(c1cccc(O)c1)c1c(C(=O)O)[nH]c2ccccc12`, -0.808%; for `COc1ccc(CCN2C(=O)N(c3ccc(OC)cc3)C(=O)C2CC(=O)Nc2ccc(OC)cc2)cc1` (stereo unspecified), 1.2%. For `O=C(/C=C/c1ccc2c(c1)OCCO2)c1ccc(O)cc1` the value was 36.6% (active); for `O=C(Nc1ccc(S(=O)(=O)N2CCCC2)cc1Cl)C1=COCCO1`, -1.75%.

`O=C(Nc1ccc2c(c1)OCCO2)c1ccc(Cl)c(S(=O)(=O)N2CCCCC2)c1`: the max response was 45.3% (active). For `COc1ccc(N(CC(=O)Nc2cccc3ccccc23)S(C)(=O)=O)c(OC)c1` the value was -1.55%; for `Cc1ccc(C(=O)OCc2nc(N)nc(Nc3ccccc3C)n2)cc1`, -0.878%; for `O=C(/C=C/c1cn(-c2ccccc2)nc1-c1ccc2c(c1)OCCO2)NCCCN1CCOCC1`, 13.7%.

Turning to `Cc1ccc(C)c(-n2nnnc2SCC(=O)c2c(N)n(C)c(=O)n(C)c2=O)c1`, the max response is -2.92%.

Consider `Cc1cc(S(=O)(=O)NC2CCCC2)ccc1-n1cnnn1`, for which the max response is -1.68%.

Take `CCOC(=O)/C=c1\s/c(=C\c2ccc(C#N)cc2)c(=O)n1CC(=O)Nc1cccc(C)c1C`: the max response is -1.86%. Consider `C/C(=N/OC(=O)c1ccc(Br)cc1)c1ccc(C)cc1`, for which the max response is 4.97%. For the compound `O=C(O)/C=C/C(=O)NNc1ccc([N+](=O)[O-])cc1`, the max response was 10.2%.
